# In the library only some 2.9% were active in any assay of this set; here they are far more common.
# HEK293 viab = cell viability loss counter-screen. HEK-293-SNCA-luc viability, GF-AFC fluorescence, 24 h. Potency, µM (doses to about 57.1 µM), most hits filed as cytotoxic. 150,000 compounds, 0.12% hits; further: nearly all actives have a fitted effect of over 30% in size
#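 Cytotoxicity counterscreen: after 24 h compound treatment of genome-edited SNCA-luciferase HEK-293 cells, live-cell protease substrate GF-AFC read by fluorescence after 30 min; activity scaled between DMSO (0%) and medium-only (-100%), curves Hill-fitted.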
# SNCA expr inh = SNCA gene expression inhibition; Potency, µM (doses to about 57.2 µM), actives largely listed as inhibitors; HEK-293 SNCA-luciferase knock-in, luminescence, 24 h; 140,000 compounds, 0.17% hits; further: nearly all actives have a fitted effect of over 45% in size
# KDM5B inh = blocks human KDM5B histone demethylase activity; Q9UGL1; KDM5B demethylase, FDH-coupled NADH fluorescence (FDH is formaldehyde dehydrogenase); Potency, µM (highest dose often 57.7 µM), most hits filed as inhibitors; 220,000 compounds, 2.6% hits; AID 1347165; further: nearly all actives have a fitted effect of over 70% in size
#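 Coupled FDH/NAD⁺ fluorescence readout. KDM5BΔAP 200 nM final; compound titration, 10 min RT preincubation; substrate mix 12.5 µM H3K4me3, 25 µM 2-OG, 50 µM Fe(II), 100 µM ascorbate, 0.25 mM NAD⁺, 0.25 U/mL FDH; ΔRFU over 30 min.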
# IP6K1 inh = IP6K1 kinase inhibition; IP6K1 kinase, ADP-Glo luminescence, 2 h; stronger effect = lower value; Q92551; 140,000 compounds, 0.81% hits; activity change, % (series mostly up to about 58 µM); in the data active means activity change below about -25%
#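 ADP-Glo luminescence measures ADP made by human IP6K1 during a 2 h RT reaction with ATP/IP6 (mix at 1.3 mM/130 uM); top library doses 57.5 and 19.1 uM final.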
# Numbers stand for hits; n = inactive; u = inconclusive; x = no result shown. Unless noted, the call rests on the fitted dose curve; in most records, active means well fitted curve in the direction sought with a large enough effect; inconclusive means small, poorly fitted or top-dose-only effect, or another doubt; inactive means no such curve, though single readings can be large; an effect the other way counts as inactive or inconclusive.
SMILES,HEK293 viab,SNCA expr inh,KDM5B inh,IP6K1 inh
CN(c1ccccc1)c1ccc2nnc(-c3cc(C(=O)Nc4ccccn4)ccn3)n2n1,n,n,11µM,n
O=c1ncn(CC2CC2)c2ccc(-c3ccc(F)cc3F)nc12,n,n,32µM,n
COc1ccc(Nc2ncc(-c3cnn(C)c3)c3c2OCC3)cc1,n,n,35µM,n
CCc1nc(-c2c3n(c(=O)n(CC#N)c2=O)CCCCC3)no1,n,n,n,n
CCOc1ccc(CNC(=O)c2[nH]c3ccccc3c2Sc2ccc(C)cc2)cc1,n,n,n,n
O=C1c2cnc(-c3cccc(CO)c3)nc2OCCN1c1cccc(C(F)(F)F)c1,n,n,n,n
CN(C)CCNC(=O)c1nc2nc(-c3ccccc3)c(-c3cccc(CO)c3)cc2n1C,n,n,10µM,n
COCCNC(=O)c1ccc2c(c1)N(C)C(CC(=O)N(C)CC(C)C)CO2 (centres undefined),n,n,32µM,n
COc1ccccc1-c1cc2c(ccn2C)c(C(=O)NCCc2ccccn2)n1,n,n,35µM,n
COc1ccccc1-c1[nH]nc2ncc(-c3ccccc3C)nc12,n,n,32µM,n
O=C(NC1CCN(c2cc(-c3cccs3)[nH]n2)C1)c1ccc(F)cc1F (centres undefined),n,n,u,n
COc1ccc(-c2cc(C(=O)Oc3cccc(C)c3)c3ccccc3n2)cc1,n,n,u,n
O=C(Cc1c[nH]c2ncc(-c3cccc(CO)c3)cc12)NCc1cccnc1,n,n,31.6µM,n
COc1ccc(OCC(=O)Nc2ccc3oc(C)nc3c2)cc1,x,x,n,x
Cn1cccc1C(=O)N1CC(Oc2cccc(-c3nc(-c4ccccc4)no3)c2)C1,n,n,32µM,n
CC(C)C(=O)Nc1cccc(NC2=NS(=O)(=O)c3ccccc32)c1,n,n,n,n
COCC(=O)N1CCN(C(=O)C(=O)c2cccn2C)[C@H]2CS(=O)(=O)C[C@H]21,n,n,n,n
CC(=O)N1C[C@@H]2CCCN3CCC[C@@H]([C@H]23)[C@H]1CCCC(=O)NCCN1CCCCC1,n,n,22µM,n
CCC(C(=O)NCc1ccc(C(=O)OC)cc1)c1ccccc1 (centres undefined),x,x,n,x
CN1CCC2(C1)CN(Cc1ccccc1)c1ccc(C(=O)NCCc3ccccn3)cc12 (centres undefined),n,n,u,n
NC(=O)c1ccc(NC(=O)C[C@H]2NC(=O)c3ccccc3NC2=O)cc1,n,n,n,n
COc1ccc(-c2cn(C)c(=O)n3cc(CN(C)C)nc23)cc1OC,n,n,35µM,n
O=C(NCCOc1ccccc1)c1ccc2ccccc2n1,x,x,n,x
CC(=O)N1CCN(CC[C@H]2CN(C(=O)c3cccs3)CC[C@H]2CC(=O)O)CC1,n,n,n,n
O=c1c2nc(-c3ccccc3C(F)(F)F)ccc2ncn1C1CC1,n,n,n,n
SMILES,HEK293 viab,SNCA expr inh,KDM5B inh,IP6K1 inh
Cc1ccc(C(=O)N2CCCC3(C2)Nc2cccnc2NC3=NC2CCCC2)cc1F (centres undefined),n,n,28µM,n
O=C(c1ccccc1-c1nn[nH]n1)N1CCN(CCN2CCOCC2)CC1,n,n,n,n
Cc1noc(C)c1-c1cc2cc(CO)oc2c(-c2ccc(F)c(Cl)c2)n1,n,n,32µM,n
COc1ccc(-c2cc(C(=O)NCc3cccnc3)c3c(c2)N(C)CCO3)cc1OC,n,n,u,n
Clc1ccc2ncc(-c3cccc(NC4CNC4)n3)n2c1,n,0.61µM,x,n
Cc1ccc(NC(=O)c2cc3n(n2)CC(c2ccc4c(c2)OCO4)OC3)cc1Cl (centres undefined),n,n,28.2µM,n
CNC(=O)C1(C)CN(Cc2ccccc2)Cc2ccc(Nc3ccccc3)nc21 (centres undefined),u,n,35µM,n
CC[n+]1c(/C=C/C=C2/N(C)c3ccccc3C2(C)C)sc2ccccc21,10µM,u,x,x
COc1ccc(-c2nc3cc(NC(=O)c4cccc([N+](=O)[O-])c4C)ccc3o2)cc1,x,x,n,x
Cc1ccc(CC(=O)NCc2nnc3cc(-c4nc(C5CC5)no4)ccn23)cc1,n,n,28µM,n
CCCNc1c(NC(=O)Nc2ccccc2C(F)(F)F)c(=O)oc2ccccc12,x,x,n,x
COc1ccc(CN2CCOc3nc(-c4cc5ccccc5o4)ncc3C2=O)cc1,n,n,32µM,n
COc1ccc(-c2cc(N3CCC(NC(=O)COc4ccccc4C)CC3)n[nH]2)cc1,u,u,16µM,n
CC(C)(C)OC(=O)NCCCCCc1nnc(SCc2ccccc2)o1,x,x,n,x
CCOc1ccccc1C(=O)N1CCC2(CC1)CN(c1ncccn1)CC2CO (centres undefined),n,n,31.6µM,n
COc1ccc(CNC(=O)C[C@@H]2c3nc(NC(=O)c4cccs4)sc3C[C@@H]3[C@](C)(CO)[C@H](O)CC[C@]32C)cc1,n,n,25µM,n
Cn1nc(C(=O)NC2CCCc3c2[nH]c2ccccc32)c2ccccc2c1=O (centres undefined),n,n,25.1µM,n
COc1ccc(CCNC(=O)Cn2ccn3nc(-c4ccccc4)c(CO)c3c2=O)cc1OC,n,n,u,n
CN(C)c1ncc2c(n1)C(C)(C(=O)NCc1cccc(F)c1)CCC2 (centres undefined),n,u,u,n
Cc1ccc(NC(=O)CC2CCCN(c3cnn(CC4CC4)c(=O)c3)C2)cc1 (centres undefined),n,n,n,n
O=C(NC1CCN(c2cc(-c3cccs3)[nH]n2)C1)c1ccc(F)cc1Cl (centres undefined),n,n,16µM,n
Cc1ccc(C(=O)Nc2cccc(-c3ccc(N4CCN(C)CC4)nn3)c2)cc1C,n,n,n,n
O=C(Cn1nc(-c2ccco2)ccc1=O)NC1CCCc2c1[nH]c1ccccc21 (centres undefined),n,n,u,n
CCOC(=O)C(C(=O)OCC)C(NC(C)=O)C(Cl)(Cl)Cl (centres undefined),x,x,n,x
CCc1nn(CC(=O)NCCCc2ccccc2)c(=O)c2cc3ccccc3n12,n,28µM,n,n
CC(=O)Nc1ccc(-c2c(-c3cccc(C)c3)nn(-c3ccc(F)cc3)c2OC(C)=O)cc1,n,n,25.1µM,n
CCc1ccc(N2CC(c3noc(-c4ccccn4)n3)CC2=O)cc1 (centres undefined),n,n,n,n
COCCN1CC2(CCCN(c3cc(C)c4ccccc4n3)C2)CCC1=O (centres undefined),n,n,28µM,n
CCS(=O)(=O)c1ncc(Cl)c(C(=O)Nc2c(C(=O)Nc3cccc(C)c3)oc3ccccc23)n1,n,n,n,n
